# Screening data (PubChem BioAssay)
# PvdQ inh: P. aeruginosa PvdQ acylase inhibition. AID 488965. inhibition, % at 10 µM. purified PvdQ acylase, fluorescence plate reader. 0.063% of 340,000 active; in the data active means inhibition above about 30%, passing the limit was not always enough; inconclusive means no clear call, values can overlap the other calls;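 further: 0% = vehicle neutral wells and 100% = reference inhibitor wells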
# Statin myotox sup: protects C2C12 myotubes from simvastatin toxicity; rescue of ATP level, % at 7.49 µM; 0.78% of 330,000 active; ATP luminescence, 48 h; scaled: DMSO 0, geranylgeraniol control 100; AID 602340;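 active means mean ATP rescue above about 67%, or every replicate alone reaching that limit, limit read from the data, passing the limit was not always enough; inconclusive means no clear call, values can overlap the other calls; inactive means mean under the limit and some replicate under it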;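 further: myotubes were challenged with 10 µM simvastatin during compound exposure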
# miR122 inh: inhibitors of miR-122 in Huh7 cells; Huh7 miR-122 Renilla luciferase sensor, 48 h; neutral wells = 0, positive control = 100; activation (reporter increase), % at 12.5 µM; 0.3% of 340,000 active; AID 602342;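 active means mean replicate activation score at least 90 and every replicate individually at or above 90; inconclusive means only one of the two criteria met; inactive means neither criterion met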;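 further: higher luciferase means less miR-122 activity so hits act as miR-122 inhibitors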
# DENV2 CPE: DENV2-induced cell death inhibition | DENV2-infected cells, cytopathic effect rescue, plate reader | CPE inhibition, % at 9.99 µM | 1.7% of 350,000 active; in the data active means CPE inhibition above about 20%, passing the limit was not always enough; inconclusive means no clear call, values can overlap the other calls; tested in BHK-21 cells;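 further: 0% = median of neutral control wells and 100% = median of positive control wells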
# PGC1a acetyl inh: modulators of PGC1a acetylation; 0.17% of 350,000 active; AID 651687; inhibition, % at 15.6 µM; U2OS PGC1a acetylation, AlphaScreen anti-acetyl-lysine; with virally co-expressed GCN5 acetyltransferase;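 active means every replicate shows inhibition of at least 40%; inconclusive means mean inhibition at least 40% but some replicate below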;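 further: 0% = neutral control wells and 100% = positive control wells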
# * = called active by the depositor; u = inconclusive; x = no result shown; ! = not confirmed by another sample; [ ] = another dose, or the depositor's remark. In the library only some 2.2% were active in any assay of this set; here they are far more common.
SMILES,PvdQ inh,Statin myotox sup,miR122 inh,DENV2 CPE,PGC1a acetyl inh
C[C@H](NC(=O)C[C@H]1CC[C@H]2[C@@H](COC[C@@H](O)CN2C(=O)Nc2cc(Cl)cc(Cl)c2)O1)c1ccccc1,x,-16,-1[16.7 µM],23*,-4
CCc1ccc(C(=O)CN(C#N)c2nc(C)cc(C)n2)cc1,-16,x,20,x,49*
C[C@H]1CN([C@@H](C)CO)C(=O)c2cc(C3=CCCCC3)cnc2O[C@H]1CN(C)Cc1cccc(F)c1,x,x,8[16.7 µM],5,-9
O=[N+]([O-])c1ccc(N2CCN(c3ccccc3)CC2)nc1,1,-5,x,1,x
COc1ccc(/C=C(\CC(=O)O)c2nc3ccccc3o2)cc1,5,-2,2,-3,6
O=C(c1ccc(Cl)cc1)C(Cn1cncn1)C(Sc1ccccc1)c1ccccc1 (stereo not given),1,17,2,x,61*
Cc1ccc(C(O)CN2C3=NCCN3c3ccccc32)cc1 (stereo not given),-18,121*,-5,x,2
CC(=O)NC(c1cccc(F)c1)c1nc(-c2cccc(C(=O)O)c2)cs1 (stereo not given),x,5,0,7,-13
O=C(NCc1cn2ccsc2n1)c1cccc(C(F)(F)F)c1,11,-1,-6,x,0
CNc1cc(-c2ccc(O)cc2C)ncn1,x,5,-7,29*,-1
COc1cc(C(=O)NCC(c2ccco2)N2CCc3ccccc32)cc(OC)c1OC (stereo not given),-10,4,15,92*,x
O=C(NC1CCCCC1)[C@H]1[C@H](CO)[C@H]2Cn3c(cccc3=O)[C@@H]1N2Cc1cccnc1,x,2,x,10,x
C#Cc1ccc([C@H]2C=C(C(=O)OCC=C)O[C@@H](OCC)[C@@H]2CCCO)cc1,-11,-1,-1,49*!,-9
C[C@@H]1CCCCO[C@H](CN(C)C(=O)Nc2ccc(C(F)(F)F)cc2)[C@@H](C)CN([C@@H](C)CO)C(=O)c2cc(NC(=O)Cc3ccccc3)ccc2O1,x,x,-8[16.7 µM],42*,8
C[C@@H]1CN([C@@H](C)CO)C(=O)c2cccc(NS(=O)(=O)c3ccc(F)cc3)c2O[C@@H]1CN(C)Cc1ccc(C(=O)Nc2ccccc2N)cc1,x,-45,94*[16.7 µM],-7,-42
O=C(C[C@H]1C(=O)N(Cc2cccnc2)C[C@@H]1Cc1ccccc1)Nc1ccc(Br)cc1,x,-4,26,-3,3
Cc1cc(C)cc(NC(=O)c2ccc3c(c2)CCN3S(C)(=O)=O)c1,1,-4,-4,-4,-8
O=c1c2ccccc2c(=O)n2n1Cc1ccccc1C2,-13,-4,-7,3,15
C[C@@H]1CCCCO[C@@H](CN(C)C(=O)c2ccncc2)[C@@H](C)CN([C@H](C)CO)C(=O)c2cc(NC(=O)Cc3ccccc3)ccc2O1,x,-9,0,24*!,6
CO[C@@H]1CN(C)C(=O)c2cc(NC(=O)C3CCC3)ccc2OC[C@@H](C)N(C)C[C@H]1C,x,-6,x,2,-5
Cc1cc(C(=O)CN2C(=O)NC(C)(c3ccc(F)c(F)c3)C2=O)c(C)n1C1CC1 (stereo not given),x,-30,5,x,-2
C[C@H]1CN([C@@H](C)CO)C(=O)c2cccc(NC(=O)c3ccncc3)c2O[C@H]1CN(C)Cc1ccc(C(F)(F)F)cc1,x,-2,16[16.7 µM],24*,8
COc1ccc(-c2nc(-c3ccccn3)ncc2S(C)(=O)=O)cc1,-4,x,x,13,x
CCOc1ccc(C(=O)NCC(=O)N2CCCCCCC2)cc1,1,1,7,22*,-8
Fc1cccc(CN2C[C@@H]3N[C@H](C2)C3c2ccc(-c3ccccc3)cc2)c1 (stereo not given in full),x,x,x,3,97*!
SMILES,PvdQ inh,Statin myotox sup,miR122 inh,DENV2 CPE,PGC1a acetyl inh
O=C(C[C@@H]1C[C@H]2c3cc(NC(=O)NC4CCCCC4)ccc3O[C@H]2[C@@H](CO)O1)NCc1cccnc1,x,-6,-1[16.7 µM],-2,-2
COC(=O)C1=C(C)N=C2SC(C)C(=O)N2C1c1ccc(C(=O)OC)cc1 (stereo not given),-1,-1,1,x,1
COc1ccc(-c2csc3ncnc(N4CCN(S(=O)(=O)c5cccc(Br)c5)CC4)c23)cc1,2,77*,1,-3,2
CC(=O)c1ccc(NS(=O)(=O)c2ccc3c(c2)N(C(C)=O)CCO3)cc1,-5,16,x,2,x
CN(C)C(=O)c1ccc(-c2ccccc2[C@H]2[C@@H](C#N)N(C(=O)C3CCC3)[C@H]2CO)cc1,x,x,x,24*,-5
C[C@@H]1CCCCO[C@H](CN(C)Cc2ccc(C(F)(F)F)cc2)[C@@H](C)CN([C@@H](C)CO)C(=O)c2cc(NC(=O)Nc3ccccc3)ccc2O1,x,x,-12[16.7 µM],-2,1
C=CC[C@@H](CC(=O)N[C@H](CO)Cc1ccccc1)C(=O)N[C@@H](C)COC(=O)[C@@H](CC=C)Cc1ccc(F)cc1,5,12,x,41*,x
Cc1onc(-c2ccccc2Cl)c1C(=O)NCc1nc(-c2ccccc2)no1,-8,159*,-1,x,-7
O=[N+]([O-])c1cccc(N=NN(CCO)c2cccc([N+](=O)[O-])c2)c1,4,-14,9,x,2
C[C@@H](NC(=O)C[C@@H]1CC[C@H](NC(=O)C2CC2)[C@@H](CO)O1)c1ccccc1,x,-2,x,4,2
CC(C)NC(=O)N(C)C[C@H]1OCCCC[C@H](C)Oc2ccc(NC(=O)Nc3ccc(F)cc3)cc2C(=O)N([C@@H](C)CO)C[C@H]1C,x,x,-1[16.7 µM],56*,-6
CCOc1ccc(C(=O)NCC(=O)OCC(=O)N2CCCCC2)cc1,-8,-2,-5,x,-9
Cc1cc(C)n(-c2ccc(NC(=O)C3CCCCN3C(=O)c3ccoc3)cc2)n1 (stereo not given),-19,-2,-7,36*,x
CCOc1cccc(-c2c(C(=O)N/N=C/c3ccc(Br)cc3)nnn2-c2nonc2N)c1,-11,-2,-7,47*,21
CO[C@@H]1CN(C)C(=O)c2ccc(NC(=O)Nc3cc(F)ccc3F)cc2OC[C@@H](C)N(C(=O)c2ccccn2)C[C@@H]1C,x,11,x,-2,-17
C[C@H](CO)N1C[C@H](C)[C@@H](CN(C)S(=O)(=O)c2ccc(F)cc2)OCCCC[C@H](C)Oc2ccc(NS(C)(=O)=O)cc2C1=O,x,-26,1[16.7 µM],27*,-6
C[C@H](CO)N1C[C@H](C)[C@H](CN(C)C(=O)Nc2ccc3c(c2)OCO3)Oc2ccc(NC(=O)Cc3ccccc3)cc2C1=O,x,21,4[16.7 µM],17,32
